# Results taken from PubChem BioAssay AID2284383 (EPA ToxCast).
# Records with an inconclusive call do not appear. Activity calls are given as the source filed them. Rule for the calls: active = hit-call score of the fitted dose curve at least 0.9, where 1 is the maximum; inconclusive = response in the unintended direction; inactive = score below 0.9.
# Molecular target: human Retinoic Acid Receptor gamma (RARg) Agonism, RARG (gene 5916) (UniProt P13631)
# Test: ERF_TW_NR_COA_hRARG: Eurofins (ERF) Nuclear Receptor (NR) Functional Coactivator Assay for human Retinoic Acid Receptor gamma (RARg) Agonism
# Experimental: ERF_TW_NR_COA_hRARG is a biochemical, single-readout assay that uses extracted gene-proteins in a cell-free assay. Measurements were taken 16 hours after chemical dosing in a 96-well plate. […] It is designed to measure FRET using a type of binding reporter as detected by fluorescence intensity of AM580 with fluorimetry technology.Data from the assay component ERF_TW_NR_COA_hRARG was analyzed at the assay endpoint, ERF_TW_NR_COA_hRARG, in the positive analysis fitting direction relative to DMSO as the negative control and baseline of activity. Using a type of binding reporter, gain-of-signal activity can be used to understand changes in binding as they relate to gene RARG. To generalize the intended target to other relatable targets, this assay endpoint is annotated to the nuclear receptor intended target family, where the subfamily is non-steroidal.
# Human recombinant retinoic acid receptor […] (RARgamma) receptors expressed in bacteria are used. Test compound and/or vehicle is incubated with the 25 nM receptors and binding buffer in modified Tris-HCl buffer pH 7.4 for 16 hours at 4C. Determination of the amount of complex formed is read spectrofluorimetrically (excitation:337 nm, emission:620/665 nm). Test compound-induced increase in fluorescence by 50 percent or more (>/= 50%) relative to the 0.3 uM AM580 response indicates possible RARgamma receptor agonist activity. […] Membrane protein may change from lot to lot, the concentration used will be adjusted if necessary.
# human Retinoic Acid Receptor gamma (RARg) Agonism, RARG (gene 5916), sequence (P13631 whole entry, looked up): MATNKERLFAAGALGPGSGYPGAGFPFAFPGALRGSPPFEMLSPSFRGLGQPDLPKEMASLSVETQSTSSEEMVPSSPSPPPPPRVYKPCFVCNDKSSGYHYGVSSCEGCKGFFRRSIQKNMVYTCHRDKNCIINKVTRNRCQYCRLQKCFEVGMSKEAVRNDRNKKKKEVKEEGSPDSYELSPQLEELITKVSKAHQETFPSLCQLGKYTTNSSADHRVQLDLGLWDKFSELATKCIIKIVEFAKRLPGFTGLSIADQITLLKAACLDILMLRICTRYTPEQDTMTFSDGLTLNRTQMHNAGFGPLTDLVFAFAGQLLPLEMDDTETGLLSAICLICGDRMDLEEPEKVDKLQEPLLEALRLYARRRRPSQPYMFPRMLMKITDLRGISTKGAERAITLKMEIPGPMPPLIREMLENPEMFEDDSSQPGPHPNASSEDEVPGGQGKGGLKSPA
Structure (SMILES),AC50,outcome
ClC1=C(Cl)[C@]2(Cl)[C@@H]3[C@@H]4C[C@@H]([C@H]5O[C@@H]45)[C@@H]3[C@@]1(Cl)C2(Cl)Cl,6.6 µM (active),
Cc1ccc2cc3c(ccc4ccccc43)c3c2c1CC3,,inactive
ClC1=C(Cl)[C@]2(Cl)[C@@H]3[C@H]4C[C@H]([C@@H]5O[C@H]45)[C@@H]3[C@@]1(Cl)C2(Cl)Cl,6.15 µM (active),
